# The entries come from a sample that favours hits as a whole.
# Vaccinia mCherry – vaccinia inhibition (mCherry reporter); Vaccinia virus mCherry reporter infection, fluorescence; Potency, µM (series often up to 36.5 µM), for inactives: at the top dose activity change, negative = inhibition, actives largely listed as inhibitors; actives 0.63% (n = 310,000); calls by dose curve; tested in A549 cells; further: potency means the concentration at half of the fitted maximal effect; on the % scale 0 is the no-effect control and ±100 the full control effect; nearly all actives have a fitted effect of over 35% in size
# MARV entry inh – inhibitors of Marburg virus binding or cell entry; Marburg virus pseudotyped entry inhibition, cell reporter; Potency, µM (titrated, usually from 37.8 µM), inactives show top-dose activity change, negative = inhibition, usual class: inhibitors; actives 1.8% (n = 300,000); AID 540276; calls by dose curve; tested in HEK293 cells; further: potency means the concentration at half of the fitted maximal effect; on the % scale 0 is the no-effect control and ±100 the full control effect
# Shiga toxin inh – inhibitors of Shiga toxin in Vero cells | inhibition, % at 38.7 µM | Vero cells, Shiga toxin protein synthesis inhibition reporter | actives 9.2% (n = 290,000); in the data active means inhibition mostly above about 28%, no sharp cut-off; inactive means mostly below about 43%; further: 0% is about no effect
# Cycloheximide cs – affects cycloheximide protein synthesis inhibition readout, counter-screen. max response, %. actives 12% (n = 300,000). cell reporter, cycloheximide protein synthesis inhibition counterscreen; in the data active means max response mostly above about 13%, no sharp cut-off; inactive means mostly below about 14%; further: read at 38.3 µM for the half of the compounds with a filed dose; 0% is about no effect
# LASV entry inh – Lassa virus entry inhibition; Lassa virus pseudotype entry inhibition, cell reporter; Potency, µM (highest dose often 37.9 µM), for the others: top-dose activity change, negative = inhibition, hits mostly inhibitors; actives 1.2% (n = 300,000); calls by dose curve; tested in HEK293 cells; further: potency means the concentration at half of the fitted maximal effect; on the % scale 0 is the no-effect control and ±100 the full control effect; nearly all actives have a fitted effect of over 50% in size
# VACV Venus inh – vaccinia inhibition (Venus reporter); Vaccinia virus Venus reporter expression, fluorescence; Potency, µM (titrated, usually from 36.5 µM), for the others: top-dose activity change, negative = inhibition, usual class: inhibitors; actives 0.46% (n = 330,000); AID 720580; calls by dose curve; tested in A549 cells; further: potency means the concentration at half of the fitted maximal effect; on the % scale 0 is the no-effect control and ±100 the full control effect; nearly all actives have a fitted effect of over 30% in size
# Numbers without * were called inactive; i = inactive; ? = inconclusive; . = no result given; [ ] = remark or other dose.
SMILES,Vaccinia mCherry,MARV entry inh,Shiga toxin inh,Cycloheximide cs,LASV entry inh,VACV Venus inh
N#Cc1c(NC(=O)C2CC2)sc2c1CCCCC2,-24%,2%,37*,31*,?,-16%
CSCC[C@H](NC(=O)OC(C)(C)C)C(=O)N/N=C/c1cccc2nccnc12,-10%,1%,-2,-1,2%,-5%
CCN(CC)c1ccc(NC(=O)c2cccn2-c2nnc(N3CCCCC3)s2)c(C)c1,-14%,.,.,.,?,-11%
COc1cc(OC)cc(C(=O)N2CCCc3ccccc32)c1,-1%,-11%,85,24*,-12%,-11%
Cc1ccccc1-c1noc(-c2cccs2)n1,?,?,87*,55*,8%,-15%
Nc1ncnc2c1ccn2[C@@H]1O[C@H](CO)[C@@H](O)[C@H]1O,1.4µM*,.,22,-7,.,1.8µM*
CC1=C(O)C(=O)C=C2C1=CC=C1[C@]2(C)CC[C@@]2(C)C3C[C@](C)(C(=O)O)CC[C@@]3(C)CC[C@@]12C (stereo not given in full),14µM*,.,.,.,.,11µM*
CCOC(=O)C1(C)CCCN1C(=O)c1c(F)cccc1F (stereo not given),34%,.,.,.,.,7%
COc1ccc(/C=N/N=C2/NC(=O)C(CC(=O)O)S2)cc1OCc1ccc(Cl)cc1Cl (stereo not given),-17%,1.1µM*,-3,-4,-4%,-10%
COc1ccccc1N1CCN(C(=O)C(Sc2ccccc2)c2ccccc2)CC1 (stereo not given),.,6.3µM*,-2,-1,?,?
COc1ccccc1N1CCN(C(=O)c2ccc(C(C)(C)C)cc2)CC1,11µM*,-29%,-2,-2,-12%,10µM*
COc1ccc(C(=O)NC(=S)Nc2cccc(S(=O)(=O)N3CCOCC3)c2)cc1,-29%,-19%[46.1 µM],1,-3,?,?
Fc1ccc(-c2csc(-c3cccnc3)n2)cc1F,.,.,61*,23,.,.
COC(=O)N/N=C/c1cn(Cc2ccc(Cl)cc2Cl)c2ccccc12,-5%,13µM*,-15,-5,?,-10%
COc1ccccc1Oc1cc(-n2nc(C)cc2C)ncn1,-16%,2%,0,-2,1%,-4%
CC(C)=CCCC1(C)C=Cc2c(O)c3c(c(CC=C(C)C)c2O1)OC12C(=CC4CC1C(C)(C)OC2(C/C=C(/C)C(=O)O)C4O)C3=O (stereo not given),13µM*,.,.,.,.,11µM*
CCOC(=O)CCc1ccc(NC(=O)/C=C/c2ccc([N+](=O)[O-])o2)cc1,?,?,.,.,7.1µM*,13µM*
CCc1nc2nc(C)c(NS(=O)(=O)c3ccc(C(C)(C)C)cc3)c(=O)n2[nH]1,-2%,-4%[46.1 µM],.,.,15%[46.1 µM],-8%
COc1ccc(Cn2c(-c3ccc(C)cc3)c[n+]3ccccc23)cc1,i,?,21,10,6.3µM*,-7%
O=C(N/N=C/c1c[nH]c2ccccc12)c1ccccc1Cl,-15%,13%,55,26*,13%,-8%
COc1ccc(/C=N/NC(=O)c2ccc3c(c2)OCCO3)cc1[N+](=O)[O-],-14%,19%,-2,-1,13%,-10%
CCOc1ccc(N(CC(=O)N2CCCCCC2)S(=O)(=O)c2ccc(C)cc2)cc1,-3%,-50%,42,4,3.5µM*,-1%
CCc1cc2c(cc3c(=O)n(CCCC(=O)NCc4cccc(Cl)c4)ncn32)s1,?,-9%[46.1 µM],.,.,.,?
COc1ccc(NC(=O)NCc2ccco2)cc1OC,-6%,.,20,-2,.,-2%
CS(=O)(=O)N1N=C(c2ccco2)CC1c1ccccc1 (stereo not given),-5%,26%,-2,-2,9%,-22%
SMILES,Vaccinia mCherry,MARV entry inh,Shiga toxin inh,Cycloheximide cs,LASV entry inh,VACV Venus inh
CN(C)c1cccc(C(=O)NCc2ccccc2Cl)c1,-16%,?,45,19*,-26%[46.1 µM],-11%
CC(=O)C1=C(O)C(=O)N(c2ccc(Br)cn2)C1c1ccc(F)cc1 (stereo not given),-3%,17%[46.1 µM],75*,38*,30%,-7%
Cc1ccc(Cl)cc1N1CCN(C(=O)c2cc(S(=O)(=O)N3CCCCCC3)cn2C)CC1,-36%,.,.,.,-30%[46.1 µM],-27%
CC(C)(C)c1ccc(C(=O)NC(=S)NNC(=O)COc2ccccc2)cc1,.,.,61,17*,.,.
CC(=O)Nc1ccc(S(=O)(=O)Nc2nc3c(s2)CCCC3)cc1,.,-1%,58*,18*,0%,-18%
Cn1cnc2cc(NCc3ccccc3Cl)ccc21,?,?,105*,39*,-8%[46.1 µM],-9%
Cc1cc(=O)n2nc(N3CCC(C(=O)Nc4ccc(C)c(Cl)c4)CC3)sc2n1,-7%,1%[46.1 µM],.,.,1%[46.1 µM],-24%
CN(C(=O)COc1ccc(Br)cc1Cl)C1CCCCC1,-4%,-5%[46.1 µM],53*,24*,15%,-2%
O=C(NCCSc1ccccn1)c1ccc(Cl)cc1,-14%,9%[46.1 µM],63*,12,?,-15%
COC(=O)c1cccc(Nc2c(-c3cc(Br)ccc3O)nc3nc[nH]n23)c1,-16%,.,.,.,-2%[46.1 µM],-10%
O=C(CCCOc1ccccc1)Nc1cccc([N+](=O)[O-])c1,i,-2%[46.1 µM],82*,21*,4%,3%
Cc1sc(NC(=O)c2ccccc2F)c(CN2CCCCC2)c1C,-11%,-2%,127*,50*,26%,-12%
CCC(CC)c1nnc(NC(=O)C2CC(=O)N(c3ccc4c(c3)OCCO4)C2)s1 (stereo not given),-15%,14%,18,20,-15%,6%
COc1ccccc1CC(=O)NCC1CCCO1 (stereo not given),.,?,10,9,3%,-18%
Cc1nn(-c2ccccc2)nc1C(=O)Nc1ccc2c(c1)OCCO2,-18%,?,6,-2,24%[46.1 µM],0%
CCOc1ccc(NC(=O)N2CCc3ccccc3C2)cc1,.,.,58*,48*,.,.
O=C(NCCc1ccccc1)c1ccc2nc(CCc3ccccc3)oc2c1,-1%,.,.,.,27%[46.1 µM],1%
NC(=O)Cc1nc(-c2ccc(Br)cc2)cs1,i,10%,37*,21,0%,-11%
Cc1ccc(-n2nnc(-c3nc(-c4cccs4)no3)c2N)c(C)c1,-8%[7.34 µM],.,.,.,16%[46.1 µM],-4%[7.34 µM]
Oc1ccc(-c2cc(-c3ccc(O)cc3)nc(-c3ccccc3)n2)cc1,?,?,-8,-4,-16%[46.1 µM],?
CCCC[C@@H](CN[C@H](C)CNC)NCC1CCC(C(C)(C)C)CC1 (stereo not given in full),?,.,-6,-1,.,?
CCCCCCN1C[C@@H](n2cc(C3CC3)nn2)[C@H](O)C[C@H]1c1ccccc1,.,.,.,.,-5%[46.1 µM],.
COc1ccc(S(=O)(=O)N(CC(=O)NCCSc2ccccc2)c2ccc(C)cc2)cc1,-20%,-24%[46.1 µM],.,.,-27%[46.1 µM],-4%
CCOC(=O)N1CCC(NC(=O)CCC(=O)N2CCOc3ccccc32)CC1,i,8%,4,7,4%,-9%
COc1ccc(NC(=S)Nc2ccc3cn[nH]c3c2)cc1,?,.,34,7,.,-2%

# Compound activity (PubChem BioAssay)
